According to PubChem BioAssay (NCATS):
Values joined by “and” are separate entries in the source; they are usually repeats but may differ in a detail not shown here. Equal entries are not always repeated. Records with an inconclusive call do not appear. Active and inactive are the calls of the source. Calls come from the whole dose curve; as a rule, active = well fitted curve in the direction sought with a large enough effect; inconclusive = small, poorly fitted or top-dose-only effect, or another doubt; inactive = no such curve, though single readings can be large; an effect the other way counts as inactive or inconclusive.

Tests used:
[1] = NCATS anti-infectives library activity on HEK293 viability as a counter-qHTS vs the C. elegans viability qHTS (AID 1745854);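 note: HEK293 cells exposed to compounds for 24 hr before the viability read; % is set by controls: 0 for no effect and ±100 for the full control effect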
Method in brief: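 Cytotoxicity in human HEK293 cells is measured by ATP-dependent CellTiter-Glo luminescence following a 24 hr incubation with titrated library compounds at 37C. Top final concentration is 41.7 uM.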

[2] = molecular target: Metallo-beta-lactamase type 2 (Klebsiella pneumoniae) (UniProt C7C422); assay: qHTS to identify inhibitors of the New Delhi Metallo-beta-lactamase (NDM): assay validation screen against the NCATS LOPAC Collection (AID 1794843);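 note: nitrocefin turnover by NDM-1 measured as 485 nm absorbance at plateau; % is set by controls: 0 for no effect and ±100 for the full control effect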
Sequence of Metallo-beta-lactamase type 2 (Klebsiella pneumoniae) (C7C422 whole entry, looked up): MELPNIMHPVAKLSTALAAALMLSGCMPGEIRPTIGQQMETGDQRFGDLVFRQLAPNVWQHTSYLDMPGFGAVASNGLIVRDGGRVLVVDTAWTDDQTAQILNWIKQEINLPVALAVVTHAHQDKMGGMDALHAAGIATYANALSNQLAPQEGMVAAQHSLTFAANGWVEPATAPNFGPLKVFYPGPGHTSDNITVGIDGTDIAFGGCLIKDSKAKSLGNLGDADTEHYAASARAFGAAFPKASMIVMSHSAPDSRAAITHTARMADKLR
Method in brief: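 Nitrocefin hydrolysis (50 uM substrate stock) by NDM-1, 2 nM final, was followed by 485 nm absorbance after compound preincubation; buffer was 50 mM HEPES pH 7.0, 1 uM ZnSO4, 0.01% Tween20.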

[3] = molecular target: Glutathione peroxidase 1 (Homo sapiens) (UniProt P07203); assay: Primary qHTS Assay for Inhibitors of Recombinant Selenoprotein Glutathione Peroxidase 1 (GPX1) (AID 1845191); note: nearly all actives have a fitted effect of over 65% in size; note: potency is the fitted concentration of half-maximal effect; for activity, negative = inhibition: % is set by controls: 0 for no effect and ±100 for the full control effect
Sequence of Glutathione peroxidase 1 (Homo sapiens) (P07203 whole entry, looked up): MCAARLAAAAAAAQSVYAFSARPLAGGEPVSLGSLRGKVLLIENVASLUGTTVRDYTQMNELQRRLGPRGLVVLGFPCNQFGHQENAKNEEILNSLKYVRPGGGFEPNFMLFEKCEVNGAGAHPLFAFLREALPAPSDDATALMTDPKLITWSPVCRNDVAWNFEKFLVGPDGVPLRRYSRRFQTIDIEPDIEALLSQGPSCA
Method in brief: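 10 nM GPX1 + cpd, 30 min RT; start w/ 1 mM GSH, 0.5 mM cumene hydroperoxide, 0.5 mM NADPH, 100 nM GR, 0.01% BSA; buffer 50 mM Tris-HCl pH 7.5, 2 mM EDTA, 150 mM NaCl; Fl 340/450, 0 & 15 min.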

[4] = molecular target: Phospholipid hydroperoxide glutathione peroxidase GPX4 (Homo sapiens) (UniProt P36969); assay: Primary qHTS Assay for Inhibitors of Recombinant Selenoprotein Glutathione Peroxidase 4 (GPX4) (AID 1845192); details: outcome: dose series up to 50 µM unless noted; note: nearly all actives have a fitted effect of over 65% in size
Sequence of Phospholipid hydroperoxide glutathione peroxidase GPX4 (Homo sapiens) (P36969 whole entry, looked up): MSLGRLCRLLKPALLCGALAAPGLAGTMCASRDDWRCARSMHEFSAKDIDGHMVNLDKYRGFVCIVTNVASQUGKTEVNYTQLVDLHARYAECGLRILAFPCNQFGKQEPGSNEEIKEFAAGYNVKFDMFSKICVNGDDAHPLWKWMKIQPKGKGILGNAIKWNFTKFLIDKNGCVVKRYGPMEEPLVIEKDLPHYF
Method in brief: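 NADPH consumption, followed by fluorescence at 340/450 nm between 0 and 15 min, reports GPX4 activity via coupled glutathione reductase (100 nM). Enzyme 200 nM was pre-exposed to compound 30 min; 0.5 mM cumene hydroperoxide and 1 mM GSH served as substrates.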

[5] = qHTS profiling for inhibitors of Plasmodium falciparum proliferation (AID 504749); note: potency is the fitted concentration of half-maximal effect;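 for activity, negative = inhibition: 0% = DMSO vehicle and full inhibition = artemisinin control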; for all read-outs here: nearly all actives have a fitted effect of over 60% in size; details: P. falciparum in erythrocytes, SYBR Green DNA, 72 h; for activity, negative = inhibition: at 28.7 µM (top of the series)
Method in brief: (§1)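 Three-day growth assay of blood-stage parasites in erythrocytes (0.3% parasitemia, 2.5% hematocrit) at 37 C, 5% CO2, quantified by SYBR Green DNA staining after overnight detergent lysis.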

[6] = system: 3D7; assay: as above; details: P. falciparum in erythrocytes, SYBR Green DNA, 72 h; series mostly up to 28.7 µM
Method in brief: as §1

[7] = system: 7G8; assay: as above; details: P. falciparum in erythrocytes, SYBR Green DNA, 72 h; series mostly up to 28.7 µM
Method in brief: as §1

[8] = system: AA1029; assay: as above; details: P. falciparum in erythrocytes, SYBR Green DNA, 72 h; series mostly up to 28.7 µM
Method in brief: as §1

[9] = system: AS120; assay: as above; details: P. falciparum in erythrocytes, SYBR Green DNA, 72 h; series mostly up to 28.7 µM
Method in brief: as §1

[10] = system: ATS189; assay: as above; details: P. falciparum in erythrocytes, SYBR Green DNA, 72 h; series mostly up to 28.7 µM
Method in brief: as §1

[11] = system: ATS95; assay: as above; details: P. falciparum in erythrocytes, SYBR Green DNA, 72 h; series mostly up to 28.7 µM
Method in brief: as §1

[12] = system: C2A; assay: as above; details: P. falciparum in erythrocytes, SYBR Green DNA, 72 h; series mostly up to 28.7 µM
Method in brief: as §1

[13] = system: CP185; assay: as above; details: P. falciparum in erythrocytes, SYBR Green DNA, 72 h; series mostly up to 28.7 µM
Method in brief: as §1

[14] = system: CP191; assay: as above; details: P. falciparum in erythrocytes, SYBR Green DNA, 72 h; series mostly up to 28.7 µM
Method in brief: as §1

[15] = molecular target: Nicotinamide N-methyltransferase (Homo sapiens) (UniProt P40261); assay: Confirmatory Screen for Target Class Profiling of Small Molecule Inhibitors of Methyltransferases (AID 1745852); details: MTase-Glo luminescence, SAH detection, recombinant enzyme; measured here: NNMT max response; stronger effect = lower value
Sequence of Nicotinamide N-methyltransferase (Homo sapiens) (P40261 whole entry, looked up): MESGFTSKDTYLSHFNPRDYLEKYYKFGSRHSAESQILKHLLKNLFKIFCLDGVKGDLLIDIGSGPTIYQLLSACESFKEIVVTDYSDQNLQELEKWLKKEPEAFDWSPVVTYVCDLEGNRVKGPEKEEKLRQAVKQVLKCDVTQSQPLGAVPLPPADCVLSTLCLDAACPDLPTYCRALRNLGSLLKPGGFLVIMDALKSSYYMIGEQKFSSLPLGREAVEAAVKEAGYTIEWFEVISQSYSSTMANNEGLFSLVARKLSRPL

[16] = molecular target: Phenylethanolamine N-methyltransferase (Homo sapiens) (UniProt P11086); assay: as above; details: MTase-Glo luminescence, SAH detection, recombinant enzyme; measured here: PNMT max response; stronger effect = lower value
Sequence of Phenylethanolamine N-methyltransferase (Homo sapiens) (P11086 whole entry, looked up): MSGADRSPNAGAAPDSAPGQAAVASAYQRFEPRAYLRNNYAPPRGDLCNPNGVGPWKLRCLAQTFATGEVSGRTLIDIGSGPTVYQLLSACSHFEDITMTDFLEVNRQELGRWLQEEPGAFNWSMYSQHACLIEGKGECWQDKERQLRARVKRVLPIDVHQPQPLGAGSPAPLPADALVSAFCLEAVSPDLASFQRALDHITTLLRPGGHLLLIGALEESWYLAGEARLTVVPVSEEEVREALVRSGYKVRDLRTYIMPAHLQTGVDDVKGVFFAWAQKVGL

[17] = molecular target: Luciferin 4-monooxygenase (Photinus pyralis) (UniProt P08659); assay: Primary firefly luciferase (FLuc) qHTS assay for identification of artifact compounds. (AID 1845220);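 note: plate controls were DMSO vehicle for no effect and no enzyme for full effect; nearly all actives have a fitted effect of over 60% in size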
Method in brief: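 Cell-free, 1536-well qHTS. Buffer pH 7.6 with 0.01% Tween-20 and 0.05% BSA; 10 uM D-luciferin, 10 uM ATP; 10 nM P. pyralis luciferase; luminescence after 5 min.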

[18] = Primary fluorescence-based thiol-reactive (MSTI) qHTS assay for identification of artifact compounds. (AID 1845221);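 note: thiol-reactive compounds lower the probe fluorescence signal; nearly all actives have a fitted effect of over 65% in size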
Method in brief: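 One-hour, room-temperature, dark incubation of compound with 4 uM MSTI in PBS (pH 7.4, 2% DMSO) precedes a fluorescence read at 525 nm excitation, 598 nm emission; Hill-equation fitting yields concentration-response values.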

[19] = system: Nanoluciferase (engineered Oplophorus gracilirostris luciferase); assay: Primary Nanoluciferase (NLuc) qHTS assay for identification of artifact compounds. (AID 1845222);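 note: 0% = DMSO and -100% = no enzyme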
Method in brief: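 Compounds are pinned into diluted (1:55) conditioned medium of NLuc-expressing S16 cells and held 15 min at room temperature protected from light. Nano-Glo substrate follows, and luminescence is read 5 min later.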

[20] = Primary redox qHTS assay for identification of artifact compounds. (AID 1845223);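 note: 0% = DMSO and 100% = reference compound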
Method in brief: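 Amplex Red (25 uM) and HRP (250 mU/mL) in HBSS, with compounds for 15 min, then 250 uM DTT for 30 min, room temperature, dark. Fluorescence 525/598 nm read; normalized to DMSO and 10 uM DA3003; Hill fit.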

CC(=O)Nc1nnc(S(N)(=O)=O)s1
inactive: outcome [1] | Potency [2] | Potency [3] | outcome [4] | activity, negative = inhibition ([5]; parasite line A) -9.91% | activity, negative = inhibition ([5]; parasite line B) 6.59% | Potency [6] | Potency [7] | Potency [8] | Potency [9] | Potency [10] | Potency [11] | Potency [12] | Potency [13] | Potency [14]

CN/C(=C\[N+](=O)[O-])NCCSCc1ccc(CN(C)C)o1
inactive: Potency [2] | Potency [3] | outcome [4]

CO[C@@]1(NC(=O)CSCC#N)C(=O)N2C(C(=O)O)=C(CSc3nnnn3C)CS[C@@H]21
inactive: Potency [2] | outcome [4]
active: Potency [3] 4.04 µM and 25.1 µM

CC(C)(C)NCC(O)c1cc(O)cc(O)c1 (centres undefined)
inactive: Potency [2] | Potency [3] | outcome [4]

COc1cc(Cc2cnc(N)nc2N)cc(OC)c1OC
inactive: outcome [1] | Potency [2]

Nc1nc(N)c2nc(-c3ccccc3)c(N)nc2n1
active: Potency ([5]; parasite line A) 2 µM | Potency [6] 7.08 µM
inactive: outcome [1] | Potency [2] | outcome [4] | activity, negative = inhibition ([5]; parasite line B) 5.12% | Potency [8] | Potency [9] | Potency [10] | Potency [11] | Potency [12] | Potency [13] | Potency [14]

Cc1cccc(C)c1NC(=O)C(C)N (centres undefined)
inactive: Potency [2] | Potency [3] | outcome [4]

C[C@]12C=CC(=O)C=C1CC[C@H]1[C@@H]3C[C@@H](O)[C@](O)(C(=O)CO)[C@@]3(C)C[C@H](O)[C@@]12F
inactive: Potency [2] | Potency [3] | outcome [4]

CCCNC(C)C(=O)Nc1ccccc1C (centres undefined)
inactive: Potency [2] | Potency [3]

COc1cc(C(=O)OCCCN2CCCN(CCCOC(=O)c3cc(OC)c(OC)c(OC)c3)CC2)cc(OC)c1OC
-4.53%: activity [15]
active: Potency [6] 11.2 µM | Potency [7] 8.91 µM | Potency [8] 11.2 µM | Potency [9] 10 µM | Potency [10] 8.91 µM | Potency [14] 12.6 µM
1.01%: activity [16]
inactive: Potency [2]

CCCN1C[C@H](CSC)C[C@@H]2c3cccc4[nH]cc(c34)C[C@H]21
0.569%: activity [16]
inactive: Potency [2] | Potency [3] | outcome [4] | outcome [17] | outcome [18] | outcome [19] | outcome [20] | Potency [6] | Potency [13]
-3.93%: activity [15]
active: Potency [7] 11.2 µM | Potency [9] 12.6 µM | Potency [11] 7.94 µM

CCC(=O)c1ccc2c(c1)N(CCCN(C)C)c1ccccc1S2
-51.8%: activity [15]
-2.93%: activity [16]
inactive: Potency [2] | Potency [3] | outcome [4] | activity, negative = inhibition ([5]; parasite line A) -23.2% | activity, negative = inhibition ([5]; parasite line B) -3.51% | Potency [6] | Potency [13]

COc1ccc2c(c1OC)C(=O)O[C@@H]2[C@H]1c2c(cc3c(c2OC)OCO3)CCN1C
inactive: Potency [2] | Potency [3] | outcome [4]

CC(C)NCC(O)c1cc(O)cc(O)c1 (centres undefined)
inactive: Potency [2] | Potency [3] | outcome [4]

OCCN1CCN(CCCN2c3ccccc3C=Cc3ccccc32)CC1
active: Potency ([5]; parasite line A) 8.91 µM | Potency ([5]; parasite line B) 11.2 µM | Potency [6] 11.2 µM | Potency [7] 2 µM | Potency [8] 4.47 µM | Potency [9] 4.47 µM | Potency [10] 5.01 µM | Potency [11] 5.01 µM | Potency [12] 11.2 µM | Potency [13] 12.6 µM | Potency [14] 4.47 µM
inactive: outcome [1] | Potency [2] | Potency [3]
